# Assay results taken from the supplement of paper PMC6555819.
# Legend:
# Test in all cases: PBM binding z-score (relative to random genomic background probes); higher = stronger binding; sequences stand for … in GC…GCGATTGACAGCGTAGAATGAAGG
# [1] = tested on: PPARg:RXRa DBDmut IVT, anti-RXR (DBD mutation: RXRa K156A/R161A, NR concentration 270 nM, RXRa partner concentration 90 nM)
# Summary of the method: (§1)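 Binding buffer was PBS pH 7.4 with 2% milk, 0.02% Triton X-100, 1 mM DTT, 0.2 mg/mL BSA and 0.4 mg/ml salmon testes DNA. In it, ligand-free nuclear receptor dimers were incubated 1 h on custom Agilent 4×180K protein-binding microarrays carrying double-stranded probes. Antibodies against each partner (one per run) detected binding, and z-scores were calculated against random background probes after regression normalization of scanned fluorescence.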
# [2] = tested on: PPARg:RXRa IVT, anti-PPARg (NR concentration 270 nM, RXRa partner concentration 90 nM)
# Summary of the method: as §1
# [3] = tested on: PPARg DBDmut:RXRa IVT, anti-PPARg (DBD mutation: PPARg1 K132A/R137A, NR concentration 270 nM, RXRa partner concentration 90 nM)
# Summary of the method: as §1
# [4] = tested on: PPARg DBDmut IVT, anti-PPARg (DBD mutation: PPARg1 K132A/R137A, NR concentration 270 nM)
# Summary of the method: as §1
# [5] = tested on: PPARg homodimer (NR concentration 180 nM)
# Summary of the method: as §1
# [6] = tested on: PXR:RXRa (NR concentration 270 nM, RXRa partner concentration 90 nM)
# Summary of the method: as §1
# [7] = tested on: PXR homodimer (NR concentration 270 nM)
# Summary of the method: as §1
# [8] = tested on: RARa:RXR (NR concentration 270 nM, RXRa partner concentration 90 nM)
# Summary of the method: as §1
# [9] = tested on: RARa homodimer (NR concentration 270 nM)
# Summary of the method: as §1
# [10] = tested on: RARb:RXRa (NR concentration 270 nM, RXRa partner concentration 90 nM)
# Summary of the method: as §1
# [11] = tested on: RARb homodimer (NR concentration 270 nM)
# Summary of the method: as §1
# [12] = tested on: RARg:RXRa (NR concentration 270 nM, RXRa partner concentration 90 nM)
# Summary of the method: as §1
# [13] = tested on: RARg homodimer (NR concentration 270 nM)
# Summary of the method: as §1
# [14] = tested on: RXRa DBDmut IVT, anti-RXR (DBD mutation: RXRa K156A/R161A, NR concentration 90 nM)
# Summary of the method: as §1
# [15] = tested on: RXRa homodimer (NR concentration 180 nM)
# Summary of the method: as §1
# [16] = tested on: THRa:RXRa (NR concentration 90 nM, RXRa partner concentration 90 nM)
# Summary of the method: as §1
# [17] = tested on: THRa homodimer (NR concentration 90 nM)
# Summary of the method: as §1
# [18] = tested on: VDR homodimer (NR concentration 270 nM)
# Summary of the method: as §1
Sequence,PBM binding z-score [1],PBM binding z-score [2],PBM binding z-score [3],PBM binding z-score [4],PBM binding z-score [5],PBM binding z-score [6],PBM binding z-score [7],PBM binding z-score [8],PBM binding z-score [9],PBM binding z-score [10],PBM binding z-score [11],PBM binding z-score [12],PBM binding z-score [13],PBM binding z-score [14],PBM binding z-score [15],PBM binding z-score [16],PBM binding z-score [17],PBM binding z-score [18]
CAAACTAGGTCACCGGAAGGTAAAAGTCCGCATG,8.41,8.97,5.23,6.11,4.02,2.47,0.103,3.44,0.872,4.32,3.46,5.33,5.29,1.61,3.87,3.69,1.84,1.01
TCTTTTAGATCAACAGGAGGTTAAGAAAGATCGA,2.11,0.854,1.33,1.69,0.914,1.3,0.393,1.6,0.513,0.952,0.623,1.24,0.914,1.31,1.48,1.08,-0.0396,-0.0983
TCTAGCAGGTCAGAGGGTCACTCAAGAGGTACGG,2.58,3.84,0.285,-0.567,3.57,3.55,-0.129,5.12,0.365,4.07,4.51,5.64,5.13,0.85,5.09,3.03,0.408,1.72
CCTACTGGGCCAAAGGTCGTTGATTCCAATGCTC,5.47,5.6,0.111,-0.79,1.18,2.45,0.0615,3.09,-0.377,1.97,2.03,2.66,1.07,0.474,2.82,1.5,0.0932,0.435
AATACAGGGCCACTAGGCCAGAGTAGGTACGAAT,1.33,2.42,0.705,0.0878,0.246,-0.239,-0.266,-0.268,0.415,0.772,0.294,0.551,0.711,-0.4,0.289,-0.0637,-0.308,0.318
CAAACTAGGTCAAGAGGTCAATGTCCGCTTCCCG,8.38,8.12,2.46,0.644,3.95,5.63,1.52,6.79,2.12,5.3,5.98,7.68,7.46,2.81,7.85,4.21,2.55,4.02
CTTAGCAGGCCAGGGTCACTCAAGCATTTCGCTT,1.45,1.72,-0.582,-0.865,0.785,2.67,-0.227,3.2,-0.241,2.81,2.87,2.99,2.53,0.934,3.39,2.93,1.32,1.28
TGAATGAGGTTAAAGTTCAGGGAACGTGGCGTCG,2.35,5.08,1.25,1.55,1.98,5.23,0.746,6.19,0.262,3.63,3.35,4.76,2.66,1.93,6.97,3.63,0.772,2.62
TTACCTAGGTGAAGGTCGTTGATCCCTCTGTAGA,2.92,3.84,0.00137,-0.113,0.298,1.16,0.136,1.48,-0.66,1.45,1.21,0.824,0.525,-0.143,1.29,1.9,0.379,0.61
CTACCCAGGTGAACAAGGTCGTTGATTACTATTC,1.84,2.27,0.299,-0.0404,0.541,2.03,0.96,1.61,0.91,1.29,1.57,1.18,0.941,0.701,1.46,2.94,1.87,1.92
TCTGCTAGGTCAACGATGGGCAGCTAATCTGCTA,4.14,4,1.49,-0.401,0.59,0.836,-1.21,1.73,-1.18,4.19,2.74,3.94,5.25,0.549,2.44,2.63,0.424,-0.398
ACTAGTTGGACAGCTGAGGTCACACACAATTCGG,0.874,1.88,0.609,0.717,1.73,4.67,1.34,4.57,1.08,3.33,4.06,3.66,3.43,1.09,3.85,4.57,4.93,2.99
CGTCCAAGGACAGCAGGTCAGTGAAAGCGACGTG,0.0757,0.113,-1.43,-0.869,-0.0601,0.288,-0.263,0.676,-0.162,2.37,2.36,1.72,2.06,0.0474,0.679,2.46,0.788,-0.264
CCTGACGGGTCACTCCAGGTTATAGCATCGGAGT,1.01,2.14,-0.43,-0.483,1.81,4.64,0.176,3.34,-0.12,3.31,2.89,3.82,3.7,1.04,3.59,5.04,0.311,1.27
GCATATAAGTAATACAAGGTGAAAGTCCGATTGT,0.462,0.546,0.743,0.728,0.405,0.436,0.309,1.13,0.698,0.452,0.816,0.308,0.389,0.717,0.568,2.96,0.985,-0.188
ATACCCAGGTGATCGTGAGGTCGTTGATACTAAC,-0.291,1.1,0.599,0.838,0.843,2.35,1.32,1.95,-0.274,0.914,2,1.49,0.63,0.432,1.39,3.14,2.72,2.52
AATACAGGGTCACTAGGACAGAGTAGGTACGAAT,3.86,5.7,2.64,3.05,2.54,3.17,0.566,4.21,1.62,4.27,3.32,5.16,4.79,2.9,5.5,3.64,1.72,2.97
CAAACTAGGTCACAGACGTCAAAGTCCGTGCGTA,8.58,8.8,3,2.09,2.24,1.72,0.0509,2.65,0.354,4.08,3.28,4.49,5.14,1.98,3.61,3.32,1.23,0.686
AGGATGAGGTTAAGATCAGGGAAACAGAATACAT,-0.114,0.973,0.72,0.516,1.27,1.56,1.2,1.9,1.63,2.1,1.48,2.1,1.71,0.731,2.55,2.66,1.15,1.08
GCTTTTAGATCAAGGTTAAGAAAGACTAAGCTAA,0.974,0.787,0.785,0.404,0.294,0.507,0.294,1.07,0.203,1.04,0.302,0.483,0.485,0.874,0.844,1.37,0.0946,-0.0628
ATCCCAAGGTGATCGTGAGGTCGTTGATACTAAC,0.258,0.592,0.328,-0.0144,1.01,2.89,1.37,1.81,0.229,1.31,1.61,1.97,0.447,0.515,1.21,3.42,2.59,2.9
GACACAGGGTCAAGGCCAGAGTACGCGTATTGAT,2.25,3.61,0.42,-0.363,1.5,3.91,0.315,4.77,0.257,4.41,3.64,5.52,5.02,2.59,6.19,3.64,0.875,2.13
CAAACTAGGTCAAGAGGTTAAAGTCCGCTTCCCG,8.33,8.39,1.58,0.849,2.66,3.48,0.622,4.85,1.25,4.47,4.23,6.18,5.49,1.61,5.2,3.36,1.36,1.86
TAGCCTATGTCAGATCGGGCCAGTATACGCTATA,-0.342,-0.424,-0.269,-0.692,-1.19,-0.323,-0.853,0.184,-0.755,0.0129,-0.337,-0.0162,-0.00722,-0.495,-0.0681,1.45,-0.592,-0.48
GTACCAAGGTGCATAGGTCGTTGATGAGTAGGCG,-0.499,0.0785,-0.485,-0.265,0.243,0.269,-0.124,1.1,-0.294,0.748,0.393,0.769,0.407,0.546,1.3,0.111,-0.427,0.968
CCAGAAAGGTGAGAAGGTAACTCAGCCTCGATTA,2.89,1.98,-0.302,-0.361,1.15,0.319,-0.419,1.28,0.133,2.67,1.43,2.36,1.91,0.256,1.53,0.725,0.0189,-0.238
TAGCCTATGTCATGCGGGCCAGTATAGTGTCGGC,-0.318,0.0427,-0.339,-0.807,-1.01,-0.639,-1.13,-0.718,-1.4,0.113,-0.116,-0.1,-0.059,-0.904,0.0276,-0.313,-0.992,-0.661
TCTATTAGTTAATTAGGGCAACCGAAACAGCGGA,4.63,5.38,1.64,1.52,0.99,0.546,0.152,0.998,1.68,1.04,0.756,0.526,0.551,1.16,0.875,1.05,0.627,0.625
GCTAGTTGGTCAGTAAAAGGACACACACCGGTCG,0.16,0.5,0.0692,-0.305,0.811,-0.134,0.246,0.153,0.849,1.61,2.31,1.15,1.73,-0.384,0.00337,0.856,0.41,0.256
